Test systems include SK-MEL-2 melanoma; EKVX NSCLC; SN12C renal; UO-31 renal; TK-10 renal; ACHN renal; CAKI-1 renal; A498 renal; CCRF-CEM leukemia; MOLT-4 leukemia; SR leukemia; RPMI-8226 leukemia; OVCAR-8 ovarian; OVCAR-5 ovarian; OVCAR-4 ovarian; SK-OV-3 ovarian; IGROV1 ovarian; OVCAR-3 ovarian; HS 578T breast; NCI/ADR-RES ovarian.
Common to all, as to assay: NCI-60 one-dose screen, 48 h (100 = growth as untreated, 0 = no growth, -100 = all killed)
What all share (settings): 10 µM unless noted

About 83,000 compounds went through this panel and 20% of them were active in at least one assay; those are over-represented in the sample as a whole.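 Method: cells in 96-well plates; compound added at one concentration; 48 h incubation; percent growth measured; values under 10 scored active.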 A number with no mark means an inactive call. Activity calls are given as the source filed them.

Take `O=C(Cc1ccccc1Nc1c(Cl)cccc1Cl)NN1C(=O)/C(=C/c2ccc(Br)cc2)SC1=S`: the growth in the assay on SK-MEL-2 melanoma was 99.9%; with EKVX NSCLC, 98.5%; in the assay with SN12C renal, 100%; in the assay on UO-31 renal it was 90.9%; in the assay on TK-10 renal, 107%; in the assay with ACHN renal, 104%. Besides, the growth with CAKI-1 renal was 100%; with A498 renal it was 107%; with CCRF-CEM leukemia it was 107%; in the assay on MOLT-4 leukemia, 107%; in the assay on SR leukemia, 132%; in the assay on RPMI-8226 leukemia, 106%. The growth with OVCAR-8 ovarian is 100%; with OVCAR-5 ovarian it was 100%; with OVCAR-4 ovarian, 114%; in the assay with SK-OV-3 ovarian, 100%; with IGROV1 ovarian, 97.7%; with OVCAR-3 ovarian it was 109%. Further, the results for the growth with HS 578T breast and in the assay with NCI/ADR-RES ovarian were 96.4% and 105%, respectively.
As for `CNc1ccc(-c2cc(=O)oc3ccc(Cl)cc23)cc1`, the growth in the assay on SK-MEL-2 melanoma was 33.7%; in the assay on EKVX NSCLC, 40.1%; with SN12C renal, 29.9%; in the assay with UO-31 renal it was 47.7%; with TK-10 renal, 50%; in the assay with ACHN renal it was 37%. In addition, the growth in the assay with CAKI-1 renal is 34.4%; in the assay on A498 renal it was -3.47% (active); in the assay on CCRF-CEM leukemia, 14.4%; in the assay on MOLT-4 leukemia, 11.3%; in the assay with SR leukemia it was 9.27% (active); in the assay with RPMI-8226 leukemia, 18.7%. The growth is 16.6% in the assay with OVCAR-8 ovarian; 55.6% in the assay on OVCAR-5 ovarian; 62.6% with OVCAR-4 ovarian; 9.16% (active) in the assay with SK-OV-3 ovarian; 50.1% in the assay on IGROV1 ovarian; 9.85% (active) with OVCAR-3 ovarian. The values for the growth in the assay on HS 578T breast and in the assay with NCI/ADR-RES ovarian were 16% and 12.4%, respectively.
As to `COc1cc(/C=C/c2cc(/C=C/c3ccc(O)c(OC)c3)n(-c3c(C)cccc3C)c(=O)n2)ccc1O`, the growth is -6.04% (active) in the assay on SK-MEL-2 melanoma; 17.7% in the assay on EKVX NSCLC; 11.6% in the assay on SN12C renal; 1.61% (active) in the assay on UO-31 renal; 27.4% in the assay with TK-10 renal; 6.48% (active) in the assay on ACHN renal. In addition, the growth is 17.2% in the assay on CAKI-1 renal; -6.94% (active) in the assay with A498 renal; 7.03% (active) with CCRF-CEM leukemia; 6.55% (active) in the assay with MOLT-4 leukemia; 0.0669% (active) with SR leukemia; -27.4% (active) in the assay on RPMI-8226 leukemia. In addition, the growth in the assay with OVCAR-8 ovarian was 0.393% (active); with OVCAR-5 ovarian it was 9.05% (active); with OVCAR-4 ovarian, 3.15% (active); with SK-OV-3 ovarian, -37.7% (active); in the assay with IGROV1 ovarian, 9.72% (active); in the assay with OVCAR-3 ovarian, 5.84% (active). Further, the growth with HS 578T breast is -4.97% (active); in the assay on NCI/ADR-RES ovarian, 12.6%.
Regarding `COc1ccc(-n2nc(C)c3c(Oc4ccc(NC(=O)Nc5c(Cl)cccc5Cl)cc4)ncnc32)cc1`, the growth in the assay on SK-MEL-2 melanoma is 106%; with EKVX NSCLC it was 95.8%; in the assay on SN12C renal, 101%; with UO-31 renal, 86.5%; in the assay with TK-10 renal, 110%; in the assay with ACHN renal, 106%. The growth is 95.3% in the assay with CAKI-1 renal; 99.1% in the assay with A498 renal; 95.5% with CCRF-CEM leukemia; 106% with MOLT-4 leukemia; 111% in the assay on SR leukemia; 102% with RPMI-8226 leukemia. Further, the growth with OVCAR-8 ovarian is 97.4%; in the assay on OVCAR-5 ovarian, 112%; in the assay with OVCAR-4 ovarian, 99.9%; in the assay on SK-OV-3 ovarian, 89%; in the assay on IGROV1 ovarian it was 101%; with OVCAR-3 ovarian, 112%. For the same compound, the growth with HS 578T breast is 92%; in the assay on NCI/ADR-RES ovarian, 102%.
In the case of `CC(=O)Nc1ccc(S(=O)(=O)Nc2cccc(-c3nc(-c4ccc(NC(=O)c5cccnc5)cc4Cl)no3)c2)cc1`, the growth with SK-MEL-2 melanoma was 35.9%; with EKVX NSCLC, 54.3%; with SN12C renal it was 41.3%; in the assay with UO-31 renal, 82.9%; in the assay with TK-10 renal, 69.9%; in the assay with ACHN renal, 81.2%. For the same compound, the growth in the assay with CAKI-1 renal was 90.6%; in the assay on A498 renal it was 36.9%; in the assay with CCRF-CEM leukemia, 23.3%; in the assay with MOLT-4 leukemia, 25.8%; in the assay with SR leukemia it was 19%; in the assay with RPMI-8226 leukemia, 43.8%. The growth was 38.8% with OVCAR-8 ovarian; 84.7% with OVCAR-5 ovarian; 53% with OVCAR-4 ovarian; 20.9% with SK-OV-3 ovarian; 54.7% in the assay with IGROV1 ovarian; 20.7% with OVCAR-3 ovarian. Further, the figures for the growth in the assay on HS 578T breast and in the assay on NCI/ADR-RES ovarian were 24.5% and 94.7%, respectively.
Turning to `Cn1cc(C(=O)c2nc(-c3c[nH]c4ccccc34)no2)c2ccccc21`, the growth in the assay with SK-MEL-2 melanoma is 65.3%; in the assay on EKVX NSCLC, 50.5%; with SN12C renal, 91.3%; in the assay on UO-31 renal, 61.6%; in the assay on TK-10 renal, 68.2%; in the assay with ACHN renal it was 86.4%. In addition, the growth in the assay with CAKI-1 renal is 56.9%; with A498 renal, 95.9%; in the assay with CCRF-CEM leukemia, 86.7%; with MOLT-4 leukemia, 72.5%; in the assay on SR leukemia, 44.1%; with RPMI-8226 leukemia, 78.9%. The growth in the assay on OVCAR-8 ovarian is 91.1%; in the assay with OVCAR-5 ovarian, 66%; in the assay with OVCAR-4 ovarian, 57.3%; in the assay with SK-OV-3 ovarian, 69.8%; with IGROV1 ovarian, 25.7%; with OVCAR-3 ovarian, 12.8%. Also, the results for the growth in the assay with HS 578T breast and in the assay on NCI/ADR-RES ovarian were 56.2% and 64.2%, respectively.
Regarding `CC1=C/C(=C(\c2ccc(N(C)C)cc2)c2ccc([N+](C)(C)C)cc2)C=CC1=[N+](C)C`, the growth with SK-MEL-2 melanoma is 110%; in the assay on EKVX NSCLC, 54.8%; in the assay on SN12C renal it was 50.9%; in the assay on UO-31 renal it was 96.1%; in the assay on TK-10 renal it was 90%; with ACHN renal, 78.1%. Besides, the growth in the assay on CAKI-1 renal was 99.2%; in the assay on A498 renal it was 81.9%; in the assay with CCRF-CEM leukemia, 85.8%; with MOLT-4 leukemia, 106%; in the assay with SR leukemia, 60.8%; in the assay with RPMI-8226 leukemia it was 2.54% (active). Further, the growth with OVCAR-8 ovarian is 36.2%; with OVCAR-5 ovarian, 115%; in the assay on OVCAR-4 ovarian, 89.3%; in the assay on SK-OV-3 ovarian, 94%; with IGROV1 ovarian it was 94.4%; in the assay with OVCAR-3 ovarian it was 86.6%. The growth was 55% in the assay with HS 578T breast and 100% in the assay on NCI/ADR-RES ovarian.
As for `c1ccc(Cn2cc(-c3nc4ccccc4s3)c3cccnc32)cc1`, the growth is 102% in the assay on SK-MEL-2 melanoma; 80.5% with EKVX NSCLC; 94.5% with SN12C renal; 76.7% with UO-31 renal; 118% with TK-10 renal; 105% in the assay with ACHN renal. For the same compound, the growth in the assay with CAKI-1 renal was 92.9%; in the assay with A498 renal, 104%; in the assay on CCRF-CEM leukemia it was 112%; with MOLT-4 leukemia, 105%; with SR leukemia, 112%; with RPMI-8226 leukemia, 99.9%. The growth in the assay with OVCAR-8 ovarian was 106%; in the assay with OVCAR-5 ovarian, 103%; in the assay with OVCAR-4 ovarian, 90.9%; in the assay with SK-OV-3 ovarian, 96.1%; in the assay with IGROV1 ovarian, 94.3%; with OVCAR-3 ovarian, 95.6%. Also, the growth in the assay on HS 578T breast is 110%; in the assay with NCI/ADR-RES ovarian, 98.6%.
